Screening results as filed in PubChem.
Compounds with a hit are over-represented: about 15% of the library has one in this group of screens.
Pf growth 96h – P. falciparum growth inhibition at 96 hour, primary screen for plastid delayed-death inhibitors. P. falciparum luciferase reporter growth, 96 h. Potency, µM (highest dose often 28.7 µM), usual class: inhibitors. actives 6.9% (n = 320,000)
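Readout is luminescence from an integrated firefly luciferase in P. falciparum. Red cells, 2% hematocrit and 0.05% parasitemia final, were cultured with compound through two parasite generations (96 hours) at 37 C, 5% CO2.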
Sm TGR inh – inhibitors of Schistosoma mansoni thioredoxin glutathione reductase; Potency, µM (top dose mostly 114 µM), usual class: inhibitors; actives 3% (n = 360,000); purified TGR, DTNB reduction, TNB absorbance 405 nm; note: nearly all actives have a fitted effect of over 60% in size
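TGR 20 nM + NADPH 100 uM (dispensed conc.), cpd preinc 15 min RT; start with NADPH (500 uM addition) then DTNB (15 mM addition). Kinetic TNB absorbance, 405 nm filter. Four-parameter Hill fit across titration.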
HCV inh – HCV inhibition | Huh7.5.1 HCVcc-Cre infection, luciferase reporter, 44 h | Potency, µM (top dose mostly 41.8 µM), hits mostly inhibitors | actives 3.4% (n = 340,000) | AID 651820
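Infectious HCVcc-Cre (~0.5 moi) was added to cells just after compound, with cells seeded 4 h earlier at 1,000 per well. Luciferase activity after 44 h culture reported infection; substrate was incubated 15 min at room temperature before reading.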
HCMV inh – inhibitors of human cytomegalovirus | AID 1259415 | activity change, negative = inhibition, % at 57.5 µM | actives 4.5% (n = 410,000) | HFF cells, HCMV-luciferase reporter, 72 h; hits give low values; in the data active = activity change below about -60%; inconclusive = no clear call, values can overlap the other calls; inactive = above about -39%
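Steps: HFFs plated, 16 h 37C; compounds added; HCMV-luciferase added to MOI 1 PFU/cell; 72 h 37C; OneGlo reagent, 5 min room temperature; luminescence read, normalized to controls.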
Pf growth 48h – P. falciparum growth inhibition at 48 hours (one generation) | P. falciparum luciferase growth in erythrocytes, 48 h | AID 504832 | Potency, µM (highest dose often 28.7 µM), actives largely listed as inhibitors | actives 5.9% (n = 310,000)
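Read-out is firefly luciferase luminescence from an integrated reporter in P. falciparum, so falling signal marks reduced parasite growth. Infected erythrocytes were at 2% hematocrit and 0.1% parasitemia (final) in Albumax-supplemented RPMI 1640.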
SARS PLP yeast – SARS-CoV PLP inhibition in yeast; S. cerevisiae expressing SARS-CoV PLpro, growth rescue; Potency, µM (top dose mostly 32.9 µM), hits mostly activators; actives 0.19% (n = 330,000); calls by dose curve; note: nearly all actives have a fitted effect of over 55% in size
Each line names hits and unclear results; the compound was inactive in the other large screens. Unless noted, calls come from the whole dose curve; as a rule, active = well fitted curve in the direction sought with a large enough effect; inconclusive = small, poorly fitted or top-dose-only effect, or another doubt; inactive = no such curve, though single readings can be large; an effect the other way counts as inactive or inconclusive.

Cc1cccc(Nc2cc(C)c3c(O)cccc3n2)c1C	HCV inh inconclusive, HCMV inh -65, Pf growth 48h 0.74µM
Cc1ccc(NC(=O)CCN2CCC(Cc3ccccc3)CC2)cc1	Pf growth 96h 10µM, Pf growth 48h 7.4µM
CCO[C@@H]1OC(C(=O)NCc2ccccc2)=C[C@H](c2csc3ccccc23)[C@H]1CCCO	Pf growth 96h 10.4µM, HCV inh inconclusive, Pf growth 48h inconclusive
C#CCOCCOCCOCCNc1nc(N2CCOCC2)nc(N2CCN(C(=O)[C@H]([C@@H](C)CC)n3cc(CCCCN)nn3)CC2)n1	Pf growth 96h 8.3µM, Pf growth 48h inconclusive
O=C(c1ccc(-c2ccc([N+](=O)[O-])cc2)o1)N1CCCC(C(F)(F)F)C1 (stereo unspecified)	Sm TGR inh inconclusive, HCV inh inconclusive, HCMV inh -75.8, Pf growth 48h 9.28µM
O=C(O)COc1ccccc1/C=C1\SC(=O)N(Cc2ccc(F)cc2)C1=O	none (no result: Sm TGR inh)
CN(C)c1ccc(CNC(=O)c2csc(N3CCN(CCc4ccccc4)C3=O)n2)cc1	none (no result: Pf growth 96h, Sm TGR inh, HCV inh, Pf growth 48h, SARS PLP yeast)
COCC(C)NC(=S)Nc1ccccc1[N+](=O)[O-] (stereo unspecified)	Sm TGR inh 40µM
Cc1cc(C)cc(C(=O)N2CC(=O)Nc3ccccc32)c1	HCMV inh -81, Pf growth 48h inconclusive (no result: Pf growth 96h)
COc1cc(NC(=O)c2cc(C)nc3c2c(C)nn3-c2ccccc2Cl)cc(OC)c1	HCMV inh -66 (no result: Pf growth 96h, HCV inh, Pf growth 48h, SARS PLP yeast)
O=C(Nc1ccccc1N1CCOCC1)c1ccc(Br)o1	Pf growth 96h inconclusive, HCV inh inconclusive, HCMV inh -62.9
CC(C)CCNC(=O)Nc1cc(C(=O)NCc2cccc(F)c2)ccc1N1CCCC1	none (no result: Pf growth 96h, HCV inh, Pf growth 48h, SARS PLP yeast)
COc1nc(N/N=C/c2ccc(-c3ccccc3[N+](=O)[O-])o2)nc(N2CCOCC2)n1	Pf growth 96h inconclusive, HCV inh 11.2µM
CCCOc1ccc(C2c3c(-c4ccccc4O)n[nH]c3C(=O)N2CCc2ccccc2)cc1OCC (stereo unspecified)	HCMV inh -90.2 (no result: Pf growth 96h, HCV inh, Pf growth 48h, SARS PLP yeast)
COc1cccc(C2CC3C(=O)C=CC2N3Cc2ccccc2)c1 (stereo unspecified)	Pf growth 96h inconclusive, HCMV inh -97
CCSc1nnc(NC(=O)CSc2sc3c(O)cc(=O)[nH]c3c2C#N)s1	none
Nc1cc(C(=O)OCC(=O)N2CCC(Cc3ccccc3)CC2)ccc1Cl	Pf growth 96h inconclusive, HCMV inh -64.6
CC(=O)NC(CC(=O)NCCc1ccccc1)c1ccccc1 (stereo unspecified)	none
COc1cc(/C=C/C(=O)OCC(=O)N2CC3(C)CC2CC(C)(C)C3)ccc1O (stereo unspecified)	Pf growth 96h inconclusive, HCMV inh -73, Pf growth 48h inconclusive
O=C1CC(C(=O)N2CCN(Cc3ccccc3)CC2)CN1Cc1ccccc1 (stereo unspecified)	Pf growth 48h inconclusive
Cc1cc(C)n(C2CC(=O)N(c3cccc(Cl)c3)C2=O)n1 (stereo unspecified)	Sm TGR inh 25.1µM
COc1ccc(NC(=O)CSc2nc3ccccc3n2CC(=O)NCc2ccc(F)cc2)cc1	none (no result: Pf growth 96h, HCV inh, Pf growth 48h, SARS PLP yeast)
CCOC(=O)c1ccc(N=c2sc(C(=O)OC)cc(=O)n2Cc2ccco2)cc1	Pf growth 96h inconclusive, HCV inh 22µM, Pf growth 48h inconclusive
CCCN1CCC(C(=O)NC(c2ccc(Cl)cc2)c2ccsc2)CC1 (stereo unspecified)	none (no result: Pf growth 96h, Sm TGR inh, HCV inh, Pf growth 48h, SARS PLP yeast)
O=C(NC1CCCC1)C(c1ccncc1)N(Cc1ccccc1)C(=O)Cc1cccs1 (stereo unspecified)	Pf growth 96h inconclusive, Pf growth 48h inconclusive
COC(=O)C1=CO[C@@H](C)[C@H]2CN3CCc4c([nH]c5ccccc45)[C@@H]3C[C@H]12	Pf growth 96h inconclusive, HCV inh inconclusive, HCMV inh -68, Pf growth 48h inconclusive (no result: SARS PLP yeast)
CC1(OC(=O)C2CCCC2)C(=O)C=C2C=C(c3ccsc3)N(Cc3ccc4c(c3)OCO4)C=C2C1=O (stereo unspecified)	Pf growth 96h inconclusive, Pf growth 48h inconclusive
Cc1ccccc1C(O)c1ccncc1 (stereo unspecified)	none (no result: Pf growth 48h)
O=C(CCc1ccc(Oc2cc([N+](=O)[O-])cc([N+](=O)[O-])c2)cc1)N1CCCCCC1	Pf growth 96h inconclusive, HCV inh inconclusive, Pf growth 48h 7.38µM
O=C(Nc1ccc(N2CCN(C(=O)c3ccccc3)CC2)c(Cl)c1)c1ccc(Br)o1	HCV inh inconclusive, HCMV inh -67.5, Pf growth 48h 10.4µM
Cc1ccc(CN2CCN(/N=C/c3ccc(O)c(O)c3)CC2)cc1	Sm TGR inh 32µM
CN(C)c1cccc(Nc2cc3[nH]c(-c4cccc(F)c4)cc3cn2)c1	none (no result: Pf growth 96h, Sm TGR inh, HCV inh, Pf growth 48h, SARS PLP yeast)
Cc1cc(C(F)F)n2nc(C(=O)Nc3sc4c(c3C#N)CCC(C)C4)nc2n1 (stereo unspecified)	none
COC(=O)c1ccc(C23CC4(C2)[C@H](CN(Cc2cccnc2)[C@@H]4c2ccccc2)C3c2ccc(C(F)(F)F)cc2)cc1 (stereo partly specified)	Pf growth 96h 3.3µM, Pf growth 48h 2.9µM
Cc1nc(Nc2cccc(O)c2)c2c3c(sc2n1)CCC3	Pf growth 96h inconclusive, HCV inh inconclusive, HCMV inh inconclusive, Pf growth 48h inconclusive
CNc1cccc(-c2c(OC)cccc2OC)n1	none (no result: Pf growth 96h, Sm TGR inh, HCV inh, Pf growth 48h, SARS PLP yeast)
O=C(CSc1nnc(CNC(=O)c2c(F)cccc2Cl)o1)c1ccccc1	Pf growth 96h 9.3µM
COCCn1c(N)c(N(Cc2ccccc2)C(=O)CSCC(=O)Nc2ccc(OC)cc2)c(=O)[nH]c1=O	HCV inh inconclusive
Cc1ccc(CN2C(=O)S/C(=C\c3ccccc3OCC(=O)O)C2=O)cc1	Pf growth 96h 5.2µM
COc1ccc(NS(=O)(=O)c2cc(NC(=O)c3ccccc3F)ccc2N2CCCC2)cc1	Pf growth 96h inconclusive, HCV inh inconclusive, HCMV inh inconclusive, Pf growth 48h inconclusive
COC(CNc1nc(SC)nc2sc3c(c12)CCN(C)C3)OC	Pf growth 96h 5.2µM, Pf growth 48h inconclusive
COC(=O)[C@@]12CCCCN1[C@H](c1ccc(-c3cccc(Cl)c3)cc1)[C@H]1C(=O)N(C)C(=O)[C@H]12	Pf growth 96h inconclusive, Pf growth 48h inconclusive
Cc1cccc(C)c1NC(=O)C(c1ccc(C#N)cc1)n1c(=O)c(-c2ccco2)nc2ccccc21 (stereo unspecified)	none (no result: Pf growth 96h, Sm TGR inh, HCV inh, Pf growth 48h, SARS PLP yeast)
O=C(O)c1ccc(O)c2ncccc12	Pf growth 96h inconclusive, Pf growth 48h inconclusive (no result: HCV inh)
O=C(CSc1nnc2ccc(-c3ccccn3)nn12)Nc1ccccc1F	none (no result: SARS PLP yeast)
CCOC(=O)c1c(C)[nH]c(C)c1S(=O)(=O)NCC(=O)N1CCN(c2cccc(C)c2)C(C)C1 (stereo unspecified)	none (no result: Pf growth 96h, HCV inh, Pf growth 48h, SARS PLP yeast)
Cc1cc(C(=O)Nc2ccc(Br)cc2F)n(-c2ccccc2)n1	HCMV inh inconclusive
CN1CCN(C(=O)C23CC4CC(C2)CC(c2ccccc2)(C4)C3)CC1	Pf growth 96h inconclusive, HCV inh 10µM, Pf growth 48h inconclusive
COCCNC(=O)c1ccccc1NC(=O)CSc1ccc(C)cc1	none
